# TRPM1 prom inh – inhibitors of MITF-driven TRPM1 promoter in melanoma cells; SK-MEL-5 TRPM1 promoter luciferase, 24 h; inhibition, % at 12.5 µM; 330,000 compounds, 0.83% hits; AID 488899;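 active = mean inhibition across replicates of 60% or more, whatever share of single replicates reaches that level; inconclusive = some that reach 60%, reason not given; inactive = mean inhibition across replicates below 60%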
# PAX8 inh HTS – inhibitors of PAX8 transcriptional activity in RMG-I cells | RMG-I TPO-luciferase reporter, SteadyGlo, 24 h | inhibition, % at 12.6 µM | 360,000 compounds, 1.2% hits | AID 652154;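 active = mean replicate inhibition at least 60% with every replicate also reaching 60%; inconclusive = only one of the two criteria is met; inactive = mean below 60% and not all replicates reaching 60%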;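 note: luciferase light reporting Pax8 driven TPO promoter activity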
# esBAF inh – inhibitors of esBAF chromatin remodeling in mouse ES cells | Bmi1-luciferase knock-in reporter, 24 h; 100% = twice the neutral-well signal | 350,000 compounds, 2% hits | reporter increase, % at 12.5 µM; in the data active = activation above about 40%; inconclusive = no clear call, values can overlap the other calls;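 note: a rise in the Bmi1 reporter signal indicates esBAF inhibition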
# Wnt act – Wnt/beta-catenin pathway activation; Wnt/beta-catenin reporter cell assay, activator, plate reader; activation, % at 9.35 µM; 300,000 compounds, 1.2% hits; in the data active = activation above about 30%, passing the limit was not always enough; inconclusive = no clear call, values can overlap the other calls
# MITF TRPM1 HTS – MITF TRPM1 promoter activation in melanoma cells; SK-MEL-5 TRPM1-promoter luciferase, 24 h; % of positive control, neutral wells = 0; activation, % at 12.5 µM; 300,000 compounds, 0.75% hits;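 active = mean activation of at least 80% with every replicate also reaching 80%; inconclusive = mean reaches 80% but some replicate falls short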
# EWS-Fli inh – inhibitors of EWS/Fli oncoprotein transcriptional activity. 350,000 compounds, 0.67% hits. inhibition, % at 12.6 µM. A673 NR0B1-luciferase reporter, viability-normalised;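 active = mean inhibition of at least 50% after viability correction, with every replicate also passing that limit; inconclusive = mean reaches 50% but only one of two replicates passes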;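 note: firefly luciferase signal divided by Alamar Blue viability fluorescence both relative to DMSO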
# Numbers stand for hits; - = inactive; ? = inconclusive; . = no result shown. Hits are enriched below; roughly 4% of the tested compounds scored in any of these assays.
SMILES,TRPM1 prom inh,PAX8 inh HTS,esBAF inh,Wnt act,MITF TRPM1 HTS,EWS-Fli inh
O=C(Nc1ccc(F)cc1)N1C[C@H]2[C@@H](c3ccccc31)[C@@H](CO)N2C(=O)Cc1ccccn1,.,-,-,.,.,-
CC(=O)c1cnc(Nc2cccc(C)c2)s1,-,-,.,-,92,-
CC(C)Oc1cccc(C(=O)Nc2ccc(Br)cc2F)c1,-,-,.,-,101.2,-
S=C1SCN(Cc2cccnc2)CN1Cc1cccnc1,-,93,.,-,.,-
COc1ccc2nc(NC(=O)c3ccccc3C(=O)O)sc2c1,-,-,-,-,-,-
COc1ccc(OCc2cc(C(=O)N3CCC(OC)CC3)no2)c2ccccc12,-,-,70,-,-,-
Cc1sc2nc(-c3ccc(Br)cc3)oc(=O)c2c1C,-,.,55.4,.,.,.
CN(C(=O)/C=C/c1ccc2c(c1)OCO2)c1ccccc1,-,-,53.0,-,-,-
C/C(=N\NC(=O)c1ccc(Cl)c(Cl)c1)c1ccccn1,65,63,-,-,-,-
COc1cccc(/C=C/C(=O)c2ccc[nH]2)c1,-,.,60.4,.,-,.
O=C(NC1CCC(O)CC1)c1ccc(Br)o1 (stereo not drawn),-,-,-,-,-,-
N/C(=N\c1nc2ccccc2o1)NC(=O)c1ccccc1Br,-,-,79.9,-,85.0,-
CNC[C@@H]1Oc2ccc(NC(=O)C3CC3)cc2CC(=O)N([C@@H](C)CO)C[C@@H]1C,.,-,-,.,.,-
COc1cc(C2C3=C(COC3=O)Oc3cc4c(cc32)OCO4)ccc1O (stereo not drawn),-,-,.,-,.,-
COc1ccc2c3c([nH]c2c1)[C@H](CO)N(C(=O)Nc1c(C)noc1C)CC31CCN(CC2CCCC2)CC1,.,-,.,.,.,-
COc1ccc(-c2cc(C(=O)N3CCCCCC3)no2)cc1OC,-,-,71,-,.,-
COc1ccc(NC(=O)c2cc(-c3cccs3)on2)cc1OC,-,.,-,.,-,.
N#CCC(=O)N/N=C/c1cc([N+](=O)[O-])ccc1N1CCCC1,-,-,-,-,-,-
O=C(CNC(=S)NC(=O)C1CCCCC1)c1ccccc1,-,-,-,-,87.0,-
Cc1cc(NC(=O)COc2ccc(C)c(C)c2)no1,-,-,-,-,90,-
Cc1noc(C)c1S(=O)(=O)Nc1cccc2c1O[C@@H](CN(C)Cc1ccc(C(=O)Nc3ccccc3N)cc1)[C@@H](C)CN([C@@H](C)CO)C2=O,.,-,.,.,.,-
Cc1ccc(S(=O)(=O)N(C)C[C@@H]2OCCCC[C@H](C)Oc3ccc(NS(=O)(=O)c4cccs4)cc3C(=O)N([C@H](C)CO)C[C@H]2C)cc1,.,78,-,.,.,-
COC(=O)[C@H](CC(C)C)NC(=O)NCCC1=CCCCC1,-,-,.,-,-,-
Cc1ccc(C(=O)N/C(=C\c2ccc(-c3ccc(Br)cc3)o2)C(=O)NCCCN(C)C)cc1,107.3,94.7,.,-,-,51.5
CC(C)NC(=O)N(C)C[C@H]1Oc2ncc(-c3cccc(C#N)c3)cc2C(=O)N([C@@H](C)CO)C[C@@H]1C,.,.,-,.,.,-
SMILES,TRPM1 prom inh,PAX8 inh HTS,esBAF inh,Wnt act,MITF TRPM1 HTS,EWS-Fli inh
O=S(=O)(Nc1cccc(-c2cn3cccnc3n2)c1)c1ccc(Cl)cc1,-,132,.,-,-,-
C[C@H](CO)N1C[C@H](C)[C@H](CN(C)C(=O)Nc2cc(F)ccc2F)Oc2cc(/C=C/c3ccccc3)ccc2S1(=O)=O,.,65,-,.,.,-
O=C(/C=C/c1cccc(Cl)c1)Nc1ccncc1,-,-,-,.,-,.
C[C@@H]1CN([C@H](C)CO)C(=O)Cc2cc(NS(=O)(=O)c3ccccc3)ccc2O[C@H]1CN(C)C(=O)Nc1ccc2c(c1)OCO2,.,-,-,.,.,-
C[C@H]1CCCCO[C@H](CN(C)Cc2ccc(Cl)c(Cl)c2)[C@@H](C)CN([C@@H](C)CO)C(=O)c2cc(NC(=O)Nc3ccc(F)cc3)ccc2O1,.,92.3,-,.,.,-
O=C(C#Cc1ccccc1)c1cccc([N+](=O)[O-])c1,102,.,-,-,-,67
Cc1noc(C)c1S(=O)(=O)Nc1ccc2c(c1)C(=O)N([C@@H](C)CO)C[C@@H](C)[C@H](CN(C)Cc1ccncc1)OCCCC[C@@H](C)O2,.,-,-,.,.,-
CN1C(=O)c2cc(NC(=O)c3ccc(Cl)cc3)ccc2OC[C@H]2O[C@@H](CC(=O)NCc3cccc(F)c3)CC[C@@H]21,.,-,-,.,.,-
COc1ccc(C(=O)/C=C/C(=O)N(Cc2ccc3c(c2)OCO3)C(C(=O)NC2CCCCC2)c2ccncc2)c(O)c1 (stereo not drawn),-,-,-,-,-,-
Cc1nn(Cc2c(Cl)cccc2Cl)c(C)c1NC(=O)c1cn(-c2ccccc2)nc1-c1ccccc1,87,.,.,.,-,.
Cc1cc(N2CCCC2)ccc1/C=C1\NC(=S)N(C)C1=O,-,-,85,54,-,.

# Compound activity (PubChem)
